# According to PubChem BioAssay (NCI):
# About 79,000 compounds went through this panel and 15% of them were active in at least one assay; those are over-represented in the sample as a whole. Values without a mark were called inactive. Calls of active or inactive are those of the source. Cut-off read from the data, not from the text of the source: active = growth inhibition above about 70%; inactive = the rest.
# Legend:
# [1] = NCI Yeast Anticancer Drug Screen. Data for the rad50 strain (AID 155);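 note: 0% = growth of vehicle-only cultures of the same strain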; conditions: S. cerevisiae rad50 strain growth inhibition, stronger effect = higher value
# Outline: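 A DNA repair-deficient yeast mutant serves as the test organism; compound-induced growth inhibition is calculated against vehicle-treated cells.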
# [2] = NCI Yeast Anticancer Drug Screen. Data for the mec2-1 strain (AID 157); conditions: S. cerevisiae mec2-1 strain, stronger effect = higher value
# Outline: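 Growth inhibition is read against vehicle-treated controls after compound exposure of the mec2-1 yeast strain, which is defective in DNA damage repair or cell cycle control.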
# [3] = NCI Yeast Anticancer Drug Screen. Data for the sgs1 mgt1 strain (AID 161);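 note: 0% = growth of cultures given vehicle only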; conditions: S. cerevisiae sgs1 mgt1 strain, stronger effect = higher value
# Outline: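 Yeast cells carrying a defined DNA-repair defect were exposed to test compounds. Growth inhibition was measured relative to vehicle-treated controls.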
# [4] = NCI Yeast Anticancer Drug Screen. Data for the cln2 rad14 strain (AID 165);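 note: 0% = growth equal to vehicle treated cultures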; conditions: S. cerevisiae cln2 rad14 strain, stronger effect = higher value
# Outline: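 Growth inhibition, relative to vehicle-treated controls, is the read-out. The test organism is a yeast strain with defined genetic alterations, cln2 rad14.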
# [5] = NCI Yeast Anticancer Drug Screen. Data for the bub3 strain (AID 167); conditions: S. cerevisiae bub3 mutant strain, stronger effect = higher value
# Outline: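 Inhibition values come from growth of compound-treated mutant yeast normalised to vehicle-treated controls.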
# [6] = NCI Yeast Anticancer Drug Screen. Data for the mlh1 rad18 strain (AID 175); conditions: S. cerevisiae mlh1 rad18 strain growth inhibition, stronger effect = higher value
# Outline: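 Cells of a genetically altered yeast strain, deficient in DNA damage repair, were treated with compound. Their growth was then compared with that of vehicle-treated cultures to give inhibition.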
# [7] = at 5.0 µM (retest, dose inferred, filed as 0.5)
# [8] = at 50.0 µM (retest, dose inferred, filed as 5.0)
Structure (SMILES),"growth inhibition [1, 7]","growth inhibition [1, 8]",growth inhibition ([1]; at 50.0 µM),"growth inhibition [2, 7]","growth inhibition [2, 8]",growth inhibition ([2]; at 50.0 µM),"growth inhibition [3, 7]","growth inhibition [3, 8]",growth inhibition ([3]; at 50.0 µM),"growth inhibition [4, 7] [%]","growth inhibition [4, 8]",growth inhibition ([4]; at 50.0 µM),"growth inhibition [5, 7]","growth inhibition [5, 8]",growth inhibition ([5]; at 50.0 µM),"growth inhibition [6, 7]","growth inhibition [6, 8]",growth inhibition ([6]; at 50.0 µM)
NC(=O)NC(CC(=O)O)C(=O)O (stereo not given),-6%,12%,-19.9%,-7%,-4%,-4.35%,-8%,-5%,-6%,-3,-4%,65.8%,3%,-6%,-29.8%,-8%,4%,-1.7%
O=C1C=CC(=O)c2c(O)c(N3CCN(CCO)CC3)c(Cl)c(O)c21,37%,95% (active),84.7% (active),33%,99% (active),89.8% (active),48%,99% (active),90.7% (active),26,82% (active),86.8% (active),47%,98% (active),88.5% (active),41%,98% (active),88.8% (active)
CC(C)(Sc1cc(Cl)c(Cl)c(Cl)c1)C(=O)OCCN1CCOCC1,78% (active),98% (active),98.2% (active),77% (active),98% (active),99.6% (active),87% (active),98% (active),99.4% (active),59,96% (active),98.3% (active),76% (active),92% (active),99.2% (active),67%,98% (active),97.5% (active)
O=C1NN(C2=NNC3(C(=O)N2)c2ccccc2-c2ccccc23)C(c2ccccc2)=N/C1=C/c1ccc(O)cc1,1%,-14%,21.4%,-14%,9%,50%,-9%,23%,65%,-6,21%,7%,-14%,9%,81.5% (active),-43%,28%,83.2% (active)
O=C(O)[C@@H]1CCCC[C@@H]1C(=O)N(C1CCCCC1)C1CCCCC1,-4%,79% (active),45.1%,-15%,86% (active),14%,8%,73% (active),59%,-7,96% (active),28.6%,-5%,96% (active),9.45%,-39%,89% (active),0.5%
Cc1ccc2c(c1)C(=O)N(CC[P+](c1ccccc1)(c1ccccc1)c1ccccc1)C2=O,81% (active),89% (active),61.8%,63%,85% (active),63.8%,74% (active),91% (active),66.8%,65,79% (active),36%,84% (active),90% (active),66.7%,71% (active),82% (active),62.3%
Nc1c(-c2c(Cl)cccc2Cl)[n+]([O-])c2ccccc2[n+]1[O-],26%,99% (active),75% (active),29%,99% (active),38.9%,44%,100% (active),74.7% (active),28,99% (active),69.3%,45%,99% (active),66.8%,72% (active),99% (active),88.8% (active)
[N-]=[N+]=Nc1ccc(SSCCC(=O)ON2C(=O)CCC2=O)cc1,24%,97% (active),98.6% (active),20%,98% (active),98.8% (active),40%,98% (active),98.3% (active),4,97% (active),97.8% (active),2%,97% (active),98.7% (active),38%,98% (active),98.5% (active)
Cc1cc2c(cc1C)[n+](=O)c(C(=O)C/C(=N/NC(=O)CC#N)C(=O)Nc1ccccc1C(F)(F)F)c(C)n2[O-],53%,53%,92.4% (active),57%,57%,91% (active),58%,58%,91.8% (active),38,38%,91.5% (active),46%,46%,94% (active),54%,54%,90.8% (active)
COC(=O)C12Oc3ccc(-c4ccc5c(c4O)C(O)=C4C(=O)CC(C)C(O)C4(C(=O)OC)O5)c(O)c3C(O)=C1C(=O)CC(C)C2O (stereo not given),57%,97% (active),90.5% (active),61%,96% (active),88.3% (active),37%,98% (active),82.5% (active),6,96% (active),91.2% (active),53%,97% (active),94.1% (active),57%,97% (active),80.8% (active)
